Data on 39 sequences can be found in the OligoGym collection.
Further: reference of the scale not given here.

For one experiment, the target named is CEP55. The experiment in a line: pooled miR-30 sensor sort-seq; sequence = guide strand. Conditions: shRNA.
Regarding TTTATGCCTATCATCTTCCAGA, the sensor-assay potency score (higher = more potent) was -0.706.

Sequence TAACCCATTAGCAATAACCTGA gave a sensor-assay potency score (higher = more potent) of -0.42. Consider TTTATTGATGAGTTGAAGCAGT, for which the sensor-assay potency score (higher = more potent) is -0.0395. TCTTTGTGAATACAACAGCTGA had a sensor-assay potency score (higher = more potent) of -0.875.

In the case of TTTTCTTCGAAATTCACTCAGT, the sensor-assay potency score (higher = more potent) was determined as 0.403.

The next experiment has as its target CETN1. The description is as above. Conditions: shRNA.
With TTAGGTGCCACCTTTCTCTTTT, the sensor-assay potency score (higher = more potent) turned out to be 0.187.

Regarding AGCTTCGTCGATCATCTCCTGC, the sensor-assay potency score (higher = more potent) is -1.15. The sequence TTTTGAACGAGATCTTCCCGGT showed a sensor-assay potency score (higher = more potent) of 0.317. TTTGGTGTCCTTCTCGGACATC: the sensor-assay potency score (higher = more potent) was -1.04.

In turn, TTCGCGTCGATGGTCCCACTTC gave a sensor-assay potency score (higher = more potent) of -0.957. As to TCATCGTCATCAAAGAGCCTGA, the sensor-assay potency score (higher = more potent) is -0.321. TTCTTCTTTGGTGTCCTTCTCG yielded a sensor-assay potency score (higher = more potent) of 0.166.

As to TTCTCGGACATCTTCTGCGTCA, the sensor-assay potency score (higher = more potent) is -0.598. On the same count and under the same terms, to AACTTCTTGCTTCTGATCCTCA belongs -0.468; to TCATTGAAGCTGATCTTCCCCG, -0.662; to TTTTTGAACGAGATCTTCCCGG, 0.117.

Sequence TAGATCTAGACAAATTATGGGG came in with a sensor-assay potency score (higher = more potent) of -0.0246.

TTGAAGCTGATCTTCCCCGTGC gave a sensor-assay potency score (higher = more potent) of 0.267.

As for TCTTGCTTCTGATCCTCAGTGA, the sensor-assay potency score (higher = more potent) came out at 0.681.

Sequence TCTTCTTTGGTGTCCTTCTCGG displayed a sensor-assay potency score (higher = more potent) of -0.36. In turn, TTGCTTCTGATCCTCAGTGAGC returned a sensor-assay potency score (higher = more potent) of -1.03. As to TTCGTCGATCATCTCCTGCAGC, the sensor-assay potency score (higher = more potent) was -0.572. ATCCCGATCAGCTTCGTCGATC: the sensor-assay potency score (higher = more potent) was -1.43. TTCAGGATTTCTTCTTTGGTGT displayed a sensor-assay potency score (higher = more potent) of -0.547. ATTGAAGCTGATCTTCCCCGTG: the sensor-assay potency score (higher = more potent) was -0.49.

On to TTCCCGAACTTCTTGCTTCTGA, for which the sensor-assay potency score (higher = more potent) came out at 0.00399. Still for that read-out and setting: to ATCAGCTTCGTCGATCATCTCC belongs -0.374; to TATTGAACTAGAGATATGGAAA, -1.01; to TTTCTCTTTTGGCCGGTGGAGG, -1.52.

Another experiment deals with CFHR1. The description is as above. Conditions: shRNA.
The sequence TCTGTCTCGACAGTATATGAGC gave a sensor-assay potency score (higher = more potent) of -1.41.

TAATTTGCACAGTATCACCTTC returned a sensor-assay potency score (higher = more potent) of 0.283.

In turn, TTTCCCGTAGAATCTTTGCATT had a sensor-assay potency score (higher = more potent) of -1.19. Sequence TACTCATCTGTCTCGACAGTAT yielded a sensor-assay potency score (higher = more potent) of -0.805. The same measure, in the same setting: to TGAAATTAAGAACTGATTTAAT belongs -1.22; to TTACACACAAATTCAGCTGATT, -0.226. Turning to TATATGAGCATTTTGTACTGTG, the sensor-assay potency score (higher = more potent) is 0.209. Turning to TTTACACACAAATTCAGCTGAT, the sensor-assay potency score (higher = more potent) was 0.481. In turn, TTAAGAACTGATTTAATACTAA displayed a sensor-assay potency score (higher = more potent) of -0.326. With TTGCACAGTATCACCTTCCAGA, the sensor-assay potency score (higher = more potent) is -0.325.
